The full list was thinned out, with hits kept by preference.
nsP2pro primary = Primary qHTS for inhibitors of NSP2Pro chikungunya virus (CHIKV); Polyprotein P1234 (Chikungunya virus (strain S27-African prototype)), Q8JUX6; FRET peptide cleavage, nsP2pro, fluorescence 1 h; Potency, µM (top dose mostly 24.9 µM), most hits filed as inhibitors; 31,000 tested, 1.1% active; AID 1964107, 2024; further: nearly all actives have a fitted effect of over 60% in size
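FRET cleavage of 2.5 uM peptide 2 by 150 nM CHIKV protease domain at pH 8.0 (Tris, Tween 20). Compounds at 7 concentrations (up to 25 uM) preincubated 15 min. Fluorescence read after 1 h at room temperature.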
CHIKV nsP2 cell = Secondary cell base assay for inhibitors of NSP2Pro Chikungunya virus (CHIKV); shares compounds with nsP2pro primary; 450 tested, 10% active; cell-based CHIKV nsP2 protease reporter assay; Potency, µM (series often up to 51.1 µM), actives largely listed as inhibitors; further: nearly all actives have a fitted effect of over 70% in size
NSP2 full ctr = Selectivity profile for inhibitors of NSP2Pro chikungunya virus (CHIKV): Full length NSP2 enzyme counterscreen (CHIKV-NSP2); Full-length CHIKV NSP2 protease enzymatic counterscreen; 410 tested, 39% active; Potency, µM (series often up to 50.7 µM), most hits filed as inhibitors; shares compounds with nsP2pro primary; further: nearly all actives have a fitted effect of over 65% in size
Furin counterscr = Selectivity profile for inhibitors of NSP2Pro chikungunya virus (CHIKV): Human furin counterscreen. shares compounds with nsP2pro primary. Recombinant human furin enzymatic counterscreen, fluorogenic substrate. Potency, µM (series often up to 50.6 µM), usual class: inhibitors. 410 tested, 6% active
nsP2 NS23 pep = Selectivity profile for inhibitors of NSP2Pro chikungunya virus (CHIKV): Endogenous NS2/3 peptide Counterscreen; shares compounds with nsP2pro primary; Purified CHIKV nsP2 protease, endogenous NS2/3 peptide cleavage; Potency, µM (highest dose often 51 µM), most hits filed as inhibitors; 410 tested, 34% active; further: nearly all actives have a fitted effect of over 55% in size
Papain cs = Selectivity profile for inhibitors of NSP2Pro chikungunya virus (CHIKV): Papain Counterscreen | 410 tested, 5% active | AID 1964104, 2024 | purified papain protease activity, enzymatic inhibition | shares compounds with nsP2pro primary | Potency, µM (doses to about 51 µM), most hits filed as inhibitors
Target sequence (P00784 whole entry, looked up): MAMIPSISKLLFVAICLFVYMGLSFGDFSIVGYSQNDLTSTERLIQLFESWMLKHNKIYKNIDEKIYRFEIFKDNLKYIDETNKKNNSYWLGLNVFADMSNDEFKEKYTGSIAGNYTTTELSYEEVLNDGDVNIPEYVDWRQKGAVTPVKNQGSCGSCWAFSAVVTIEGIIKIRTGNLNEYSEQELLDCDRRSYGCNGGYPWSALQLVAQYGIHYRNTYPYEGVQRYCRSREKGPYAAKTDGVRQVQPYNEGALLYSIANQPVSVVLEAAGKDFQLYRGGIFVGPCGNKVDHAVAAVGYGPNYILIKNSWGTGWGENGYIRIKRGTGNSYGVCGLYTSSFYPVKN
nsP2pro conf qHTS = Confirmatory qHTS for inhibitors of NSP2Pro chikungunya virus (CHIKV) | shares compounds with nsP2pro primary | CHIKV nsP2 protease enzymatic activity, qHTS | Potency, µM (titrated, usually from 25.5 µM), most hits filed as inhibitors | 410 tested, 43% active | AID 1964105, 2024; further: nearly all actives have a fitted effect of over 75% in size
HCV NS3 4A cs = Selectivity profile for inhibitors of NSP2Pro chikungunya virus (CHIKV): NS34A-HCV Counterscreen; Potency, µM (series often up to 50.9 µM), hits mostly inhibitors; HCV NS3/4A protease biochemical counterscreen; shares compounds with nsP2pro primary; AID 1964106, 2024; 410 tested, 20% active; further: nearly all actives have a fitted effect of over 55% in size
A number is an active result; – = inactive; ? = inconclusive; · = not tested or not shown. The call rests on the fitted dose curve.

SMILES	nsP2pro primary	others
C=CCSc1nnc(-c2cccc3ccccc23)o1	–
CC(C)CC(=O)N1[C@@H](c2ccco2)[C@@H](CO)C[C@]12CCCCN(CCO)C2=O	?	CHIKV nsP2 cell=–
O=C(NCc1ccnc2[nH]ccc12)c1ccccc1Cl	4.47µM	CHIKV nsP2 cell=23.7µM;NSP2 full ctr=4.73µM;Furin counterscr=–;nsP2 NS23 pep=18.8µM;Papain cs=–;nsP2pro conf qHTS=11.6µM;HCV NS3 4A cs=2.98µM
Cc1cc(C)nc(NC(=S)N2CCN(c3nccs3)CC2)c1	–
Cc1nc2ccccc2c(-c2ccc3c(c2)CCCO3)c1C(OC(C)(C)C)C(=O)O (centres undefined)	–
CN(C)c1cccc(-c2ncc(F)c(N3CCC(C(N)=O)CC3)n2)c1	?	CHIKV nsP2 cell=–;NSP2 full ctr=–;Furin counterscr=–;nsP2 NS23 pep=–;Papain cs=–;nsP2pro conf qHTS=–;HCV NS3 4A cs=–
Fc1ccccc1N1CCN(c2ncc3c(n2)CCN(Cc2ccc(Br)s2)C3)CC1	–
Cc1cc(NC(=O)c2ccc(C)c(Nc3nccc(-c4cccnc4)n3)c2)cc(-n2cnc(C)c2)c1	–
O=C(O)C(=O)Nc1cccc(-c2nn[nH]n2)c1	?	CHIKV nsP2 cell=–;NSP2 full ctr=?;Furin counterscr=–;nsP2 NS23 pep=?;Papain cs=–;nsP2pro conf qHTS=10µM;HCV NS3 4A cs=?
CC(=O)N1CCC(N[C@@H]2CO[C@H](CNS(=O)(=O)c3ccccc3)[C@H]2O)CC1	–
CCOC(=O)Nc1ccc(NCc2c(C)cc(C)cc2C)cc1N	?	CHIKV nsP2 cell=?;NSP2 full ctr=–;Furin counterscr=–;nsP2 NS23 pep=?;Papain cs=–;nsP2pro conf qHTS=–;HCV NS3 4A cs=–
Cc1ccc(-c2ccc(=O)n(CC(=O)NCCCN(C)C)n2)cc1	–
CNc1oc(-c2ccccc2-c2ccccc2)nc1C#N	–
O=C(Nc1cccs1)NC1CCN(c2ccc(C(F)(F)F)cn2)C1 (centres undefined)	?	CHIKV nsP2 cell=?;NSP2 full ctr=?;Furin counterscr=–;nsP2 NS23 pep=?;Papain cs=–;nsP2pro conf qHTS=?;HCV NS3 4A cs=–
CCN(c1ccccc1)S(=O)(=O)c1ccc(NC(=O)c2nc(S(C)(=O)=O)ncc2Cl)cc1	?	CHIKV nsP2 cell=2.6µM;NSP2 full ctr=4.1µM;Furin counterscr=–;nsP2 NS23 pep=5.8µM;Papain cs=–;nsP2pro conf qHTS=4.5µM;HCV NS3 4A cs=–
CCOC(=O)c1ccc(NC2CCCCC2)c(N)c1	–
CC(=O)Nc1sc2c(c1-c1ccc3c(c1)CCO3)CCNC2	–
CC1=CC2/C=C(\C)CCC(O)C(O)/C=C/C(=O)OC23C(=O)NC(CC(C)C)C3C1C (centres undefined)	–
CN(C)[C@@H]1C(=O)C(C(N)=O)=C(O)[C@@]2(O)C(=O)C3=C(O)c4c(O)c(NC(=O)CN5CCCC5)cc(F)c4C[C@H]3C[C@@H]12	–
O=C1Nc2cc(Cl)ccc2/C1=C\c1cc(Cl)c(O)c(Cl)c1	–
CC(C)c1nn2c(=O)cc(COC(=O)c3ccc4c(c3)OCO4)nc2s1	–
C[S+](=O)([O-])N1CC2(CCN(Cc3c[nH]c4ccccc34)CC2)Cc2ccccc21	–
Cc1cccc(S(=O)(=O)Nc2cccn3nc(C4CCC4)nc23)c1	–
COC(=O)C[C@H]1C(C)(C)[C@H](OC(=O)c2ccccc2)C2CC3=C4CC(=O)O[C@@H](c5ccoc5)[C@]4(C)CCC3[C@@]1(C)C2=O (some centres undefined)	–
C[C@@H]1C[C@H](O)/C=C/[C@H](O)[C@@H](O)CC(=O)O1	–
SMILES	nsP2pro primary	others
[2H]C([2H])(Nc1nc(-c2ccccc2C([2H])(C([2H])([2H])[2H])C([2H])([2H])[2H])ncc1C)c1ccc(-n2ccnn2)cc1	–
COc1ccc(CN2CCc3ncc(C(=O)NCc4ccc5c(c4)OCO5)n3CC2)cn1	–
Cc1ccc(-c2ccc(=O)n(CC(=O)N(C)C(C)c3ccco3)c2)cc1 (centres undefined)	–
C=C1[C@@H]2CC[C@@]3(C)[C@H](c4ccoc4)OC(=O)C[C@]13O[C@H]1CC(=O)C(C)(C)[C@H](C(O)C(=O)OC)[C@]12C (some centres undefined)	–
CC(=O)OC[C@]12[C@H](OC(C)=O)C(=O)[C@@H]3[C@@H](OC(C)=O)[C@@]14O[C@@]3(C)COC(=O)c1cccnc1[C@@H](C)[C@H](C)C(=O)O[C@@H]([C@H](O)[C@@H]2OC(C)=O)[C@]4(C)O	–
OC[C@H]1O[C@@H](n2cnc3c2NC=NC[C@H]3O)CC1O (some centres undefined)	–
Cc1ccc(S(=O)(=O)Nc2cc(SCC(=O)O)c(O)c3ccccc23)cc1[N+](=O)[O-]	·	CHIKV nsP2 cell=?;NSP2 full ctr=4.1µM;Furin counterscr=–;nsP2 NS23 pep=2.6µM;Papain cs=18µM;nsP2pro conf qHTS=0.9µM;HCV NS3 4A cs=–
Cc1ccsc1C(=O)N1CCCC(CN2CCCC2)CC1 (centres undefined)	–
CC(C)c1nn2c(=O)cc(COC(=O)Cc3ccccc3)nc2s1	–
COC(=O)N1CCCCC1C(=O)N1CCC2(CC1)c1nc[nH]c1CCN2C (centres undefined)	–
O=c1c2nc(Nc3ccc(C(F)(F)F)cc3)ccc2ncn1Cc1ccccn1	–
Cc1cccc(NC(=O)CSc2cc(C)c3ccccc3n2)c1	–
O=C(NCc1c(F)cc(F)cc1F)c1cn2c(c(O)c1=O)C(=O)N1C3CCC(C3)OC1C2 (centres undefined)	–
c1cc2c(cc1CNc1ccc(N3CCCCC3)cc1)OCO2	–
CN[C@@H]1[C@@H](O)[C@@H](O[C@@H]2[C@@H](O)[C@H](OC3O[C@H](CN)[C@@H](O)[C@H](O)[C@H]3O)[C@@H](N)C[C@H]2NC(=O)[C@@H](O)CN)OC[C@]1(C)O (some centres undefined)	–
C=C(C)C(=O)OC1C(OC(C)=O)/C(C=O)=C\CC/C(CO)=C/C2OC(=O)C(=C)C21 (centres undefined)	1.36µM
O=C1COc2ccc(-c3cccc(O)c3)nc2CN1Cc1ccc(C(F)(F)F)cc1	–
O=C(c1ccc(F)cc1)N1CCC2(CNc3ccccc3[S+](=O)([O-])N2)C1 (centres undefined)	–
CCOC(=O)CC(SP(=S)(OC)OC)C(=O)OCC (centres undefined)	8.8µM	CHIKV nsP2 cell=–;NSP2 full ctr=23µM;Furin counterscr=–;nsP2 NS23 pep=18µM;Papain cs=?;nsP2pro conf qHTS=5.7µM;HCV NS3 4A cs=–
Cc1noc(C2CN(C(=O)c3cc(-c4ccco4)[nH]n3)CC2c2ccccc2)n1 (centres undefined)	10µM	CHIKV nsP2 cell=–;NSP2 full ctr=8.2µM;Furin counterscr=–;nsP2 NS23 pep=?;Papain cs=–;nsP2pro conf qHTS=9µM;HCV NS3 4A cs=?
CCC(=O)O[C@H]1C(C)(C)[C@H]([C@@H](O)C(=O)OC)[C@]2(C)C(=O)[C@@]1(O)[C@H]1O[C@]13C1CC(=O)O[C@@H](c4ccoc4)[C@]1(C)CCC32 (some centres undefined)	?	CHIKV nsP2 cell=–;NSP2 full ctr=?;Furin counterscr=–;nsP2 NS23 pep=–;Papain cs=–;nsP2pro conf qHTS=?;HCV NS3 4A cs=?
Cc1cc(NC(=S)N2CCN(c3cccc(C(F)(F)F)c3)CC2)nc2ccccc12	–
O[C@@H]1CO[C@H]2[C@@H]1OC[C@@H]2n1nnnc1Sc1ncccn1	–

From PubChem BioAssay
